In the supplement of paper PMC10849652:
Of roughly 7,900 targets only a part is listed; those with a hit were picked by preference. About 0.6% of all pairs of compound and target were hits.

Compound: CCCS(=O)(=O)Nc1ccc(F)c(C(=O)c2c[nH]c3ncc(Cl)cc23)c1F
Experiment: log2 fold change, soluble protein after heating vs DMSO (PISA); higher = thermal stabilisation; K562 cells, 10 uM, 30 min; active = over 0.2 and 3.5 SD of the protein, either way, in both replicates (recomputed)
Outline: (§1)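 K562 cells at 2×10^6 cells/mL were treated with 10 μM compound for 30 min. Aliquots were heated for 3 min across 48°C-58°C, pooled, and extracted in PBS with 0.5% NP-40 at 4°C; soluble protein was the supernatant after 21,000xg for 90 min. Soluble protein was quantified by TMTpro 16plex LC-MS/MS with channel sums equalised, and reported as log2 fold change in thermal stability against DMSO controls, with values from duplicates.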

Chain of UniProt Q10570 (Q10570 whole entry, looked up): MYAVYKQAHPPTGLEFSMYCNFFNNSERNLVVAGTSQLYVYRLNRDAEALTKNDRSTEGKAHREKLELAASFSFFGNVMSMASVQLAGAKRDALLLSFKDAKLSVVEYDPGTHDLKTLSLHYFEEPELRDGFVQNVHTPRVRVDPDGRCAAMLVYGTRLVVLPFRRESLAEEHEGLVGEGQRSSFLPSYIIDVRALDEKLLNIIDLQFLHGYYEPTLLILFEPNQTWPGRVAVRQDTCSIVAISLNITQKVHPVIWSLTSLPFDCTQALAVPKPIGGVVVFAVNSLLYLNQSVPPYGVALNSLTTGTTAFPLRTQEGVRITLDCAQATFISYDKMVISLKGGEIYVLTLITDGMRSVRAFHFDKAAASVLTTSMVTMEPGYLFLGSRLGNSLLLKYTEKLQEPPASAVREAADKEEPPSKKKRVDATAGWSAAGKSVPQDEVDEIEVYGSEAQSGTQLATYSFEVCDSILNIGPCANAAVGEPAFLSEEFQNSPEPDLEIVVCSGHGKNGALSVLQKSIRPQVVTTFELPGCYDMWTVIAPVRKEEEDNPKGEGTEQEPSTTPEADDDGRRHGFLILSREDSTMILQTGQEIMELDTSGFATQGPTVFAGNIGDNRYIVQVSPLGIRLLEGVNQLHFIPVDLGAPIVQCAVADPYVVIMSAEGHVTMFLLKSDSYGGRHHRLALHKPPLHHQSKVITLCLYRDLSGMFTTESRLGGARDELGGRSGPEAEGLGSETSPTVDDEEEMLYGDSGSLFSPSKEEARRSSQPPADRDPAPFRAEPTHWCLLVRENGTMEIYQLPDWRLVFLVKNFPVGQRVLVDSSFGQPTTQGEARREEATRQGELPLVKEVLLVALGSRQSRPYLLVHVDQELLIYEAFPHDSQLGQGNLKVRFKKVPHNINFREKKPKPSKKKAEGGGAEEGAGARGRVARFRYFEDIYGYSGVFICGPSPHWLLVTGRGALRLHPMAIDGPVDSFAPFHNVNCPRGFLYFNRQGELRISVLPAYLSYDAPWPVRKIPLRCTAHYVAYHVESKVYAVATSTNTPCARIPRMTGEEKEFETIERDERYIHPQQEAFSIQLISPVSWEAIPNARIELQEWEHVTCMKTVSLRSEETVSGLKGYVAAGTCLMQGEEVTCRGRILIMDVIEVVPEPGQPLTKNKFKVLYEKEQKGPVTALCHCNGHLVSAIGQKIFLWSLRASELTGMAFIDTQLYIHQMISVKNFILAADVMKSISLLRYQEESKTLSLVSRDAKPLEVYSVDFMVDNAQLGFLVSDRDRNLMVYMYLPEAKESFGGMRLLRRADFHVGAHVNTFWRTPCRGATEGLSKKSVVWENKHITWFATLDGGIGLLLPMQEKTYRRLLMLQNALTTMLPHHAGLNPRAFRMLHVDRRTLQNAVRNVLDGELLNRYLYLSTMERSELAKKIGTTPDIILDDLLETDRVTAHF
Chain of UniProt P86791 (P86791 whole entry, looked up): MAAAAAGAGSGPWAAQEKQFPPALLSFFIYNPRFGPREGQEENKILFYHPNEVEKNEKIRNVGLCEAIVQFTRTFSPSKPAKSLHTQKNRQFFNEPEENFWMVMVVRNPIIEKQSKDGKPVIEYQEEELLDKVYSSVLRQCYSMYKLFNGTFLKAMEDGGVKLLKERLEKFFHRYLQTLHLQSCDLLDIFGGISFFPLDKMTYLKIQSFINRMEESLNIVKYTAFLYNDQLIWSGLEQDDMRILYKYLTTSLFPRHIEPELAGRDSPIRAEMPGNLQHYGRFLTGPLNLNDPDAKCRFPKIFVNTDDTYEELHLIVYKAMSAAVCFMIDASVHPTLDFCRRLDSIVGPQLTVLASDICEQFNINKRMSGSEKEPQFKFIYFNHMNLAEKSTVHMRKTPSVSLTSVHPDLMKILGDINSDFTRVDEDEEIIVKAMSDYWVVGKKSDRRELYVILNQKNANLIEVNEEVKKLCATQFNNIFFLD
Chain of UniProt P11802 (P11802 whole entry, looked up): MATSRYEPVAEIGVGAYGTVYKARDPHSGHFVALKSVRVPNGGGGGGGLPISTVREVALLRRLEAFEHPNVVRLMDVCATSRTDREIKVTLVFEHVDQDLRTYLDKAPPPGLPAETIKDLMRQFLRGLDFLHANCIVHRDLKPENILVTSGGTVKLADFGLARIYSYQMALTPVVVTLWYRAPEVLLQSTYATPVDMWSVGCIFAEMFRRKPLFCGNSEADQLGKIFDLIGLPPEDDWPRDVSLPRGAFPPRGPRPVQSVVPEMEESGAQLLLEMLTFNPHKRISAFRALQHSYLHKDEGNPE
Chain of UniProt Q9Y6K0 (Q9Y6K0 whole entry, looked up): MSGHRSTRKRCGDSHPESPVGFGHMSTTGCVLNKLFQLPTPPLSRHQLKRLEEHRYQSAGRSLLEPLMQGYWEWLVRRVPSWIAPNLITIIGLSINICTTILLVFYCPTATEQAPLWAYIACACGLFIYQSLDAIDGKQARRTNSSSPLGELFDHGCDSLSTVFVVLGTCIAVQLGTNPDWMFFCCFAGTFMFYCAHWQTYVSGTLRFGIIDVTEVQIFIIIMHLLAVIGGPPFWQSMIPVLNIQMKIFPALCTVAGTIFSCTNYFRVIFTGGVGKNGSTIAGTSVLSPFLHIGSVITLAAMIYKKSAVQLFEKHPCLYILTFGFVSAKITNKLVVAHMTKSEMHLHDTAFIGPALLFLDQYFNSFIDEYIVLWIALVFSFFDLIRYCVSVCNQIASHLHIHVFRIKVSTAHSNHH
Chain of UniProt O95319 (O95319 whole entry, looked up): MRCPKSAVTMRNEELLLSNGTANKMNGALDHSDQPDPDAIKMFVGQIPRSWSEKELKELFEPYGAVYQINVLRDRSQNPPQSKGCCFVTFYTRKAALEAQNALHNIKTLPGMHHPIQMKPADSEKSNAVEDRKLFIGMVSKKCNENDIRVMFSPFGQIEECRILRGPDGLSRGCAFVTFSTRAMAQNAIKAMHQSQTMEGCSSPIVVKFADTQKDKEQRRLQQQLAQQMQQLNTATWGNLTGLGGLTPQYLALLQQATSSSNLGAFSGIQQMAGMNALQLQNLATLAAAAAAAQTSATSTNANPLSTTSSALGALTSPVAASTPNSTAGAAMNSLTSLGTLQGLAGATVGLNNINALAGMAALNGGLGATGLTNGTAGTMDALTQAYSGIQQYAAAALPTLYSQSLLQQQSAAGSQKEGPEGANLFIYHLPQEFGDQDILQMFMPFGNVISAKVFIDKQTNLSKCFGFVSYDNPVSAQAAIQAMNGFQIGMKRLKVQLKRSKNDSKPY
Chain of UniProt P42574 (P42574 whole entry, looked up): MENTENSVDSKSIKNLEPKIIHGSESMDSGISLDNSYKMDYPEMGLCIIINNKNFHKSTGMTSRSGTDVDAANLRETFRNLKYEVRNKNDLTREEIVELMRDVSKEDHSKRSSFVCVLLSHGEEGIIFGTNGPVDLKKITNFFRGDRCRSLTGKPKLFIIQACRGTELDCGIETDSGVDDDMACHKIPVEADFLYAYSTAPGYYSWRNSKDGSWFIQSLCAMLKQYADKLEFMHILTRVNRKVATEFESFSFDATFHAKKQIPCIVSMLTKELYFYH
Chain of UniProt Q9NYV4 (Q9NYV4 whole entry, looked up): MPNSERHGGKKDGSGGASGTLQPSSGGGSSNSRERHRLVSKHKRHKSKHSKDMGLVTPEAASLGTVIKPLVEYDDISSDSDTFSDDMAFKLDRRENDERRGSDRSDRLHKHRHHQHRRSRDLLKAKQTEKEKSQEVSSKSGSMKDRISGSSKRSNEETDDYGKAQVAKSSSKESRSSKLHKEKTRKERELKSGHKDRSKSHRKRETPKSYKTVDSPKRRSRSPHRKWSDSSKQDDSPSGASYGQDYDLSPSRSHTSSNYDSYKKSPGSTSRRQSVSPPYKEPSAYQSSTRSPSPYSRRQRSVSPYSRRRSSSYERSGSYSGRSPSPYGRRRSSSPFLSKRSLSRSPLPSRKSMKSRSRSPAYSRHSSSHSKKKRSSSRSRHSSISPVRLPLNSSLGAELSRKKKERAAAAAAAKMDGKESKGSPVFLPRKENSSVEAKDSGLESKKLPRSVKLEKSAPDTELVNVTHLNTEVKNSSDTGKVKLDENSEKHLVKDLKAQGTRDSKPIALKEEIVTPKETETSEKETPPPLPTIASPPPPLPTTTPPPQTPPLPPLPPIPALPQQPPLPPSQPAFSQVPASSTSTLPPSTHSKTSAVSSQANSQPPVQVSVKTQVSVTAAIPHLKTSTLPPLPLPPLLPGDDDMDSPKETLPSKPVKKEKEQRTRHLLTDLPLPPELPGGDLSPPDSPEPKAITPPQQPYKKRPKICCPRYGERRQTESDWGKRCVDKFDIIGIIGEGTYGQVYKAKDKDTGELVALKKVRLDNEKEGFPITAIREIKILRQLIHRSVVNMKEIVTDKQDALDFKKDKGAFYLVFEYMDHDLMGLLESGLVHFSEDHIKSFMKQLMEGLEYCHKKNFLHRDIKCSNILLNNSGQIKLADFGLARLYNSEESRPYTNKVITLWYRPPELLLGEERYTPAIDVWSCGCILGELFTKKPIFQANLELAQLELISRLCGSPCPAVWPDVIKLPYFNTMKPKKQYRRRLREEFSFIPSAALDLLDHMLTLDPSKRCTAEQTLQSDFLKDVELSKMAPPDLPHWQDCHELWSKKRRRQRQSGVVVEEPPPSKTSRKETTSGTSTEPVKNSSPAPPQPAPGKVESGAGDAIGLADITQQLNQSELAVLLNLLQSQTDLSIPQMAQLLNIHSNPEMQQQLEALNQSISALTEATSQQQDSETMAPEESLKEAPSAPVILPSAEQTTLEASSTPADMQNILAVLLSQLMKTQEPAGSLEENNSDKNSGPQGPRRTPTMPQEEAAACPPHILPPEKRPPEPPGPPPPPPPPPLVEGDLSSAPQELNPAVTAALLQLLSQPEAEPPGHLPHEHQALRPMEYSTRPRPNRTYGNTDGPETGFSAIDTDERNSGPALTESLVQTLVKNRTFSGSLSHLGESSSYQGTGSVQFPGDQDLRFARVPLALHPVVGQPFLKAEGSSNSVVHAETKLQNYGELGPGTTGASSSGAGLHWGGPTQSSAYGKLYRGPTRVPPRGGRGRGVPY
Chain of UniProt Q9NRR8 (Q9NRR8 whole entry, looked up): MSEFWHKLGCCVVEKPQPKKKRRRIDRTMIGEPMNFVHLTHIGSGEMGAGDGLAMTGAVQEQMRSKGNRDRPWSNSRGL

Target | log2 fold change
CLCN7 (UniProt P51798) | 0.038 (inactive)
CCZ1 (UniProt P86791) | 0.011 (inactive)
C1D (UniProt Q13901) | -0.175 (inactive)
CNOT7 (UniProt Q9UIV1) | 0.053 (inactive)
CDC42BPA isoform 6 (UniProt Q5VT25) | 0.141 (inactive)
COMMD1 (UniProt Q8N668) | 0.097 (inactive)
CETN3 (UniProt O15182) | -0.164 (inactive)
C4orf33 (UniProt Q8N1A6) | -0.082 (inactive)
CDK9 isoform 2 (UniProt P50750) | 0.024 (inactive)
CDC25B isoform 4 (UniProt P30305) | -0.077 (inactive)
CHEK1 (UniProt O14757) | 0 (inactive)
CD53 (UniProt P19397) | -0.182 (inactive)
CRTC2 (UniProt Q53ET0) | 0.031 (inactive)
CDK4 (UniProt P11802) | -0.128 (inactive)
CNOT1 (UniProt A5YKK6) | 0.046 (inactive)
CPSF1 (UniProt Q10570) | 0.014 (inactive)
CLUH, A0A494C0R8 | -0.072 (inactive)
CEPT1 (UniProt Q9Y6K0) | 0.016 (inactive)

Target | log2 fold change
CELF2 isoform 3 (UniProt O95319) | 0.005 (inactive)
CDC42SE1 (UniProt Q9NRR8) | 0.051 (inactive)
CASP3 (UniProt P42574) | 0.022 (inactive)
CDK12 (UniProt Q9NYV4) | -0.002 (inactive)
COQ9 (UniProt O75208) | -0.004 (inactive)
COMMD2 (UniProt Q86X83) | 0.159 (inactive)
CDK6 (UniProt Q00534) | -0.024 (inactive)
CA8 (UniProt P35219) | 0.02 (inactive)
CA1 (UniProt P00915) | 0.016 (inactive)
CLSPN (UniProt Q9HAW4) | 0 (inactive)
CCNH (UniProt P51946) | 0.018 (inactive)
CLPP (UniProt Q16740) | 0.008 (inactive)
CHD4 isoform 2 (UniProt Q14839) | 0.116 (inactive)
CAMSAP1 isoform 3 (UniProt Q5T5Y3) | 0.042 (inactive)
CCDC57 (UniProt Q2TAC2) | 0.013 (inactive)
CHST11 (UniProt Q9NPF2) | 0.384 (active)
CRLF3 (UniProt Q8IUI8) | 0.044 (inactive)
CAD (UniProt P27708) | -0.018 (inactive)

Compound: CCCc1cc(C)[nH]c(=O)c1CNC(=O)c1cc(-c2ccnc(N3CCN(C)CC3)c2)cc2c1cnn2C(C)C
Experiment: as above
Outline: as §1

Target | log2 fold change
CLCN7 (UniProt P51798) | -0.068 (inactive)
CCZ1 (UniProt P86791) | -0.029 (inactive)
C1D (UniProt Q13901) | -0.019 (inactive)
CNOT7 (UniProt Q9UIV1) | -0.011 (inactive)
CDC42BPA isoform 6 (UniProt Q5VT25) | -0.013 (inactive)
COMMD1 (UniProt Q8N668) | 0.056 (inactive)
CETN3 (UniProt O15182) | -0.116 (inactive)
C4orf33 (UniProt Q8N1A6) | 0.07 (inactive)
CDK9 isoform 2 (UniProt P50750) | 0.036 (inactive)
CDC25B isoform 4 (UniProt P30305) | -0.352 (inactive)
CHEK1 (UniProt O14757) | -0.022 (inactive)
CD53 (UniProt P19397) | -0.092 (inactive)
CRTC2 (UniProt Q53ET0) | 0.103 (inactive)
CDK4 (UniProt P11802) | -0.025 (inactive)
CNOT1 (UniProt A5YKK6) | 0.013 (inactive)
CPSF1 (UniProt Q10570) | -0.005 (inactive)
CLUH, A0A494C0R8 | 0.016 (inactive)
CEPT1 (UniProt Q9Y6K0) | -0.122 (inactive)

Target | log2 fold change
CELF2 isoform 3 (UniProt O95319) | -0.02 (inactive)
CDC42SE1 (UniProt Q9NRR8) | -0.705 (inactive)
CASP3 (UniProt P42574) | 0.113 (inactive)
CDK12 (UniProt Q9NYV4) | 0.104 (inactive)
COQ9 (UniProt O75208) | -0.006 (inactive)
COMMD2 (UniProt Q86X83) | 0.019 (inactive)
CDK6 (UniProt Q00534) | -0.027 (inactive)
CA8 (UniProt P35219) | -0.002 (inactive)
CA1 (UniProt P00915) | -0.039 (inactive)
CLSPN (UniProt Q9HAW4) | -0.012 (inactive)
CCNH (UniProt P51946) | -0.029 (inactive)
CLPP (UniProt Q16740) | 0.023 (inactive)
CHD4 isoform 2 (UniProt Q14839) | 0.101 (inactive)
CAMSAP1 isoform 3 (UniProt Q5T5Y3) | -0.19 (inactive)
CCDC57 (UniProt Q2TAC2) | -0.047 (inactive)
CHST11 (UniProt Q9NPF2) | 0.089 (inactive)
CRLF3 (UniProt Q8IUI8) | 0.025 (inactive)
CAD (UniProt P27708) | -0.078 (inactive)
